Only some compounds are listed: those with a hit (about 9.5% of all), similar ones and a draw of the others.
Tau FP inhib – qHTS for Inhibitors of Tau Fibril Formation, Fluorescence Polarization | Microtubule-associated protein tau (Homo sapiens), P10636 | Potency, µM (highest dose often 57.7 µM), inactives show at the top dose activity, negative = inhibition, actives largely listed as inhibitors | 280,000 tested, 0.39% active | K18 P301L tau heparin fibrillization, Alexa594 FP, 6 h | AID 1468, 2008; also: nearly all actives have a fitted effect of over 55% in size
Target sequence (P10636 561-689 P618L limits assumed): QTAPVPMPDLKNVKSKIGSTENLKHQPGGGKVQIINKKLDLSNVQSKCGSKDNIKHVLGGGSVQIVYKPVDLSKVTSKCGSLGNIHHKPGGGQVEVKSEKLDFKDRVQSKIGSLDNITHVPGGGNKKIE
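Human K18 P301L fragment (15 uM unlabeled plus 0.24 uM Alexa 594-labeled) in 100 mM sodium acetate pH 7 with compound, aggregation induced by 20 uM heparin for 6 hr at 37 C. ThT (30 uM) added for 1 hr, then Alexa 594 FP read.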
Tau ThT inhib – qHTS for Inhibitors of Tau Fibril Formation, Thioflavin T Binding. Microtubule-associated protein tau (Homo sapiens), P10636. recombinant tau K18 P301L, heparin-induced fibrillization, ThT fluorescence. Potency, µM (top dose mostly 57.4 µM), without a hit: at the highest dose activity, negative = inhibition, actives largely listed as inhibitors. 270,000 tested, 2.1% active. AID 1460, 2008; also: nearly all actives have a fitted effect of over 55% in size
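Heparin-induced (20 uM) aggregation of recombinant human K18 P301L tau, 15 uM unlabeled with 0.24 uM labeled, pH 7 acetate buffer, 6 hr at 37 C with compound. Fibrils quantified by 30 uM ThT fluorescence after 1 hr ambient incubation.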
HPGD block – qHTS Assay for Inhibitors of HPGD (15-Hydroxyprostaglandin Dehydrogenase). 15-hydroxyprostaglandin dehydrogenase [NAD(+)] (Homo sapiens), P15428. purified HPGD, NADH fluorescence kinetic, PGE2 substrate. Potency, µM, without a hit: at the highest dose activity change, negative = inhibition, actives largely listed as inhibitors. 150,000 tested, 4.3% active; active = well fitted inhibition curve with a large enough effect, not every such curve was filed as active; inconclusive = small, poorly fitted or top-dose-only effect, or another doubt; inactive = no such curve, though single readings can be large or run the other way
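NADH formation kinetics: reaction with 30 uM PGE2 and 1 mM NAD+ (final), 20 nM enzyme, Tris-HCl pH 8 with Tween 20, after 15 min compound preincubation at room temperature. Fluorescence change, last versus first of five reads.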
NPSR antagonist – qHTS Assay for Antagonists of the Neuropeptide S Receptor: cAMP Signal Transduction. CHO-NPSR cells, cAMP TR-FRET, antagonist mode. Potency, µM (doses to about 38.3 µM), without a hit: at the top dose activity change, negative = inhibition, actives largely listed as inhibitors. 220,000 tested, 1% active. Q6W5P4. AID 1461, 2008; also: nearly all actives have a fitted effect of over 50% in size
Target sequence (Q6W5P4 whole entry, looked up): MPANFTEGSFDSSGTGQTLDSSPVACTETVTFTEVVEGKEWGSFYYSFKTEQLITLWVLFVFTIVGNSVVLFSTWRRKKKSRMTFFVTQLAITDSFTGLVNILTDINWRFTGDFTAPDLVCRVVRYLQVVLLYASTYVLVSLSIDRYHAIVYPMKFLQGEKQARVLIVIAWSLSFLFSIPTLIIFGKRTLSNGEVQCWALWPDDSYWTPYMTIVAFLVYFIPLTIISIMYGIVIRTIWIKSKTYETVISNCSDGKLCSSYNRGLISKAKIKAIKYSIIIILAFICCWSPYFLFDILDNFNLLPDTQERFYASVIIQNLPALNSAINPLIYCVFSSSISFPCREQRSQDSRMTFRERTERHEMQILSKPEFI
ALDH1A1 block – qHTS Assay for Inhibitors of Aldehyde Dehydrogenase 1 (ALDH1A1); Aldehyde dehydrogenase 1A1 (Homo sapiens), P00352; Purified ALDH1A1, NADH fluorescence, propionaldehyde substrate; Potency, µM (doses to about 75.3 µM), inactives show at the highest dose activity, negative = inhibition, most hits filed as inhibitors; 220,000 tested, 7.3% active; AID 1030, 2008; active = well fitted inhibition curve with a large enough effect, not every such curve was filed as active; inconclusive = small, poorly fitted or top-dose-only effect, or another doubt; inactive = no such curve, though single readings can be large or run the other way;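 also: plate controls were no enzyme wells and a reference inhibitor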
Tau fluor cs – Counterscreen qHTS for Inhibitors of Tau Fibril Formation, Fluorescence Polarization; tau K18 P301L Alexa594 fluorescence, heparin fibrillization; Potency, µM (doses to about 57.7 µM), without a hit: at the top dose activity change, negative = decrease; 280,000 tested, 0.93% active; also: nearly all actives have a fitted effect of over 55% in size
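Human tau K18 P301L (15 uM unlabeled, 0.24 uM Alexa 594-labeled) in 100 mM sodium acetate pH 7 with 20 uM heparin, 6 hr at 37 C. ThT 30 uM added, 1 hr ambient; Alexa 594 FP and total fluorescence read at 555/632 nm.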
* = called active by the depositor; ? = inconclusive; . = not tested or not shown; [ ] = another dose, or the depositor's remark. Unless noted, calls follow the shape of the dose curve; as a rule, active = well fitted curve in the direction sought with a large enough effect; inconclusive = small, poorly fitted or top-dose-only effect, or another doubt; inactive = no such curve, though single readings can be large; an effect the other way counts as inactive or inconclusive. Unless noted, % is scaled to controls: 0 for no effect and ±100 for the full control effect; potency is read from the fitted curve at half-maximal effect.

SMILES | Tau FP inhib | Tau ThT inhib | HPGD block | NPSR antagonist | ALDH1A1 block | Tau fluor cs
CCOC(=O)c1c(C)sc(-c2c(-c3ccc(OC)c(F)c3)[nH]c3[nH]c(=O)[nH]c(=O)c23)c1O | 6% | 0% | . | . | . | 3.5µM*[quencher]
O=C(O)CCC/C=C\C[C@H]1C(=O)C[C@@H](O)[C@@H]1/C=C/[C@@H](O)CCc1ccccc1 | -6% | -5% | -7% | . | 3% | -6%
COc1cc2c(cc1OC)C1C(=O)c3ccc4c(c3OC1CO2)C=CC(C)(C)O4 (stereo unspecified) | 8% | -21% | -13% | . | 2% | ?
C/C=C/C=C\C(=O)Nc1cccc(C2=NOC3(C2)C[C@H](C(N)=O)N(C(=O)/C=C/C)C3)c1 (stereo partly specified) | -6% | -17% | . | 29% | . | -1%
O=C(Nc1ccc(Nc2ccncc2)cc1)c1ccc(Nc2ccnc3ccc([N+](=O)[O-])cc23)cc1[N+](=O)[O-] | -3% | ? | . | 13% | 31% | 11µM*[quencher]
CN(C)c1ccc(NC(=S)NC(=O)/C=C/c2ccc(Cl)cc2)cc1 | -6% | 10µM* | 0% | -12%[46.1 µM] | -18% | ?
O=C(NCc1ccccc1)c1ccc(Oc2ccc(C(=O)NCc3ccccc3)cc2)cc1 | -8% | -2% | 13µM* | -22%[46.1 µM] | 0% | -17%
COc1ccc(CCN2C(=O)CC(NCCc3ccc(S(N)(=O)=O)cc3)C2=O)cc1OC (stereo unspecified) | 3% | -10% | -2% | 1%[46.1 µM] | 10µM* | -3%
CCc1ccccc1NC(=O)CN1C(=O)c2cccnc2Oc2ccc(Cl)cc21 | 4% | -6% | . | . | . | -7%
Cc1cccc(NC(=O)c2ccc(CNS(=O)(=O)c3ccc4c(c3)C(C)(C)C(=O)N4C)cc2)c1 | 7% | 4% | . | . | . | -20%
CC(C)=CCOc1ccc(/C=C/C(=O)c2ccc(OCC=C(C)C)cc2OCC(=O)O)cc1 | 2% | ? | 11µM* | . | -6% | -16%
COc1ccc(-c2cnc(SCC(=O)Nc3ccc4c(c3)OCO4)n2Cc2ccco2)cc1 | 6% | ? | -17% | ? | 11µM* | ?
CCOC(=O)C1CCCN(C(=O)Cn2cnc3c2c(=O)n(C)c(=O)n3C)C1 (stereo unspecified) | 4% | -7% | -7% | -6%[46.1 µM] | 7% | 5%
CCOc1ccc2c(O)csc2c1 | ? | 25µM* | -16% | 3%[46.1 µM] | 25µM* | -13%
O=C(Nc1ccc2c(c1)OCO2)c1ccc(Br)s1 | 7% | ? | -23% | 8%[46.1 µM] | 1% | ?
COc1ccc2c(c1)O[C@@H](c1ccc3c(c1)OCO3)[C@H](OC(=O)NS(=O)(=O)c1ccc(C)cc1)C2=O | -6% | -7% | -13% | . | -3% | -7%
CCOc1ccc(CCNC(=O)c2nc(-c3cccc(F)c3)n3c2CCCCC3)cc1OCC | 7% | -11% | . | . | . | 5%
Cc1ccc(S(=O)(=O)Nn2c(O)c(C=C3N=c4ccccc4=N3)sc2=S)cc1 | -3% | 11µM* | . | ? | -9% | ?
CCOC(=O)c1ccc(N=Cc2nc(-c3ccccc3)oc2OC(C)=O)cc1 | -14% | ? | 16µM* | -17%[46.1 µM] | 22µM* | -18%
COc1ccccc1/C=C/C1=NC(=C\C=C/c2ccccc2)/C(=O)O1 | -7% | 11µM* | -12% | -6% | ? | -10%
COc1ccccc1N(O)C1CC(=O)N(c2ccc(Br)cc2)C1=O (stereo unspecified) | ? | 14µM* | 28µM* | -4%[46.1 µM] | 18µM* | ?
O=C(O)P(=O)(O)O | -8% | -3% | -12% | . | 1% | -8%
Cc1cc(C)c(S(=O)(=O)/N=C2/C=C(SCC(=O)O)C(=O)c3ccccc32)cc1C | 10µM* | 7.1µM* | . | 4% | 7.1µM* | ?
O=c1c(-c2ccc3c(c2)OCCO3)coc2cc(O)cc(O)c12 | -8% | ? | 28µM* | ? | 16µM* | -25%
CCCn1c2ccccc2c2cnn(CC(=O)N(CCCOC(C)C)Cc3ccco3)c(=O)c21 | 8% | -14% | . | . | . | -1%
SMILES | Tau FP inhib | Tau ThT inhib | HPGD block | NPSR antagonist | ALDH1A1 block | Tau fluor cs
CCCCNC(=O)c1cnc2sc(N3CCCCCC3)nn2c1=O | -4% | -3% | . | . | . | 2%
Cc1ccc2cc(CCNC(=O)c3ccc(Br)o3)c(=O)[nH]c2c1 | -1% | ? | 28µM* | -5%[46.1 µM] | ? | -6%
O=C1CC(N2CCN(C3CC(=O)N(CCc4ccccc4)C3=O)CC2)C(=O)N1CCc1ccccc1 (stereo unspecified) | -1% | -18% | -4% | 3%[46.1 µM] | -22% | -3%
CS(=O)(=O)c1nc(-c2ccc(Br)cc2)cc(-c2ccccc2)c1C#N | -21% | -18% | -2% | 7.9µM* | ? | -21%
S=C(NCCC(c1ccccc1)c1ccccc1)Nc1cccc(Cl)c1 | 14µM* | 18% | -14% | ? | ? | 7.1µM*[quencher]
CCNC(=O)c1sc(=S)n(-c2ccc(C)cc2)c1N | 1% | -15% | 35µM* | -3%[46.1 µM] | 13µM* | -14%
COc1cc(Cl)c(C)cc1NC(=O)Cn1cc(S(=O)(=O)N2CCN(c3ccccc3F)CC2)c2ccccc2c1=O | ? | -2% | . | . | . | -11%
O=C(COC(=O)c1ccc([N+](=O)[O-])o1)Nc1cccc(S(=O)(=O)N2CCCCC2)c1 | -2% | -1% | . | 3% | 11µM* | -30%
CCOC(=O)C1=C(C)N(C)C(C)=C(C(=O)OCC)C1c1ccsc1 | -10% | -7% | . | -36% | 2% | -16%
CCOC(=O)CC(NC(=O)Cn1nnc(-c2ccccc2F)n1)c1ccccc1Cl (stereo unspecified) | -2% | 2% | . | -24% | -1% | ?
CCOC(=O)/C(N=Nc1sc(C(=O)OC)c(C)c1C(=O)OCC)=C(\O)CCl | -19% | ? | -17% | 4% | ? | -18%
O=C(Nn1c(O)c(C=C2N=c3ccccc3=N2)sc1=S)c1cccc(Cl)c1 | ? | ? | -15% | -12%[46.1 µM] | 2% | 13µM*[quencher]
CCOc1ccc(NC(=O)CS(=O)CC(=O)NC2CCCc3ccccc32)cc1 (stereo unspecified) | 0% | -4% | -6% | -16%[46.1 µM] | 6.3µM* | -1%
O=C(NCc1ccccc1)c1ccc(Cl)cc1[N+](=O)[O-] | -3% | 0% | 13µM* | -5%[46.1 µM] | 7% | 4%

Screens from PubChem BioAssay.
